Experimental data from the supplement of paper PMC11732987, “Enantioselective OTUD7B fragment discovery through chemoproteomics screening and high-throughput optimisation” (Communications Chemistry, 2025).

Columns and labels:
Test in all cases: log2 ratio of Biotin-Ahx-Ub-VS probe labelling (fragment/DMSO); higher = less target engagement (more negative = stronger competition), active = hit call of the paper (q ≤ 0.05, log2 ratio ≤ -1)
Conditions in all cases: compound concentration: 200 uM; treatment time: 3 h
USP42 = biological target: T1, USP42 (UniProt Q9H9J4)
T1 sequence (whole entry): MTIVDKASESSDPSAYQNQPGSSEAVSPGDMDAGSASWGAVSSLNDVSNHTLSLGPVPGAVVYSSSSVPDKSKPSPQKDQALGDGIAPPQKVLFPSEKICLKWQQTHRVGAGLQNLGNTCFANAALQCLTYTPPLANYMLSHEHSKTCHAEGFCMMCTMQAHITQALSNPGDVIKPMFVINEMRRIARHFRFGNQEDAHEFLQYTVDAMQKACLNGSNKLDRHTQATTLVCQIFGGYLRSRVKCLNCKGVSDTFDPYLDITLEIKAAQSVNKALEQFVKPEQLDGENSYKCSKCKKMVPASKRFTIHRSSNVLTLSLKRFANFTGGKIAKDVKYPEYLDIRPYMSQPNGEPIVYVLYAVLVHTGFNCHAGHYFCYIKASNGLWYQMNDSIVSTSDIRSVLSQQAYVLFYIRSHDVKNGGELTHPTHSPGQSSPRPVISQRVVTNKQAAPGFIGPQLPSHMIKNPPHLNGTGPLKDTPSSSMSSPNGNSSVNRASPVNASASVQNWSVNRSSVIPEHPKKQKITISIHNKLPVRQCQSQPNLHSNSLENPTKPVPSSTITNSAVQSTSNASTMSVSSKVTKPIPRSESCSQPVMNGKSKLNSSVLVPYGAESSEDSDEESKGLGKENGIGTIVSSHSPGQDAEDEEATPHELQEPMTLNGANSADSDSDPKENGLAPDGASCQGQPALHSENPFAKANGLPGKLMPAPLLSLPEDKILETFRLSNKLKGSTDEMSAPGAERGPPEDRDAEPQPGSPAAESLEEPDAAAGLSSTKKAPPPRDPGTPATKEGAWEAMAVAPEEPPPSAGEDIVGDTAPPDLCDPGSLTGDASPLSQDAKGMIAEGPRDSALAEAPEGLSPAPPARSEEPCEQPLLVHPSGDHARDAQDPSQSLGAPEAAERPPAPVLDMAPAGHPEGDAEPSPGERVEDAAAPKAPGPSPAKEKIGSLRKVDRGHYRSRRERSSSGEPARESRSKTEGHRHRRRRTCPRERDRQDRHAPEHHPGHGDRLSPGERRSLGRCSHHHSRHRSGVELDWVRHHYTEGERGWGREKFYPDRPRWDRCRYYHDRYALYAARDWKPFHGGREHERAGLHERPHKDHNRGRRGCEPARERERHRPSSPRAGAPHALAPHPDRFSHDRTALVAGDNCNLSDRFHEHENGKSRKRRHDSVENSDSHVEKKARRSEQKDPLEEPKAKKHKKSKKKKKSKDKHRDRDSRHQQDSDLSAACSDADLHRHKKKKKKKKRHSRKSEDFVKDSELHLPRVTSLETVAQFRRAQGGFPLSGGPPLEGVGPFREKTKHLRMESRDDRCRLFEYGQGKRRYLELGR
Method in brief: (§1)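 HEK293T lysate (495 µg per sample, in Tris/CHAPS/IGEPAL buffer with protease inhibitors) was treated in triplicate with fragment at 200 µM or with DMSO for 3 h. It was then treated with Biotin-Ahx-Ub-VS (0.5 µM final) for 1 h. Labelled DUBs were NeutrAvidin-enriched, digested with LysC and trypsin, and run by diaPASEF LC-MS/MS. Spectronaut label-free quantities were global-median-normalised. Values are average log2 ratios fragment/DMSO by unpaired t-test, using proteins with ≥2 unique peptides.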

USP46 = USP46 (UniProt P62068)
USP46, sequence (P62068 whole entry): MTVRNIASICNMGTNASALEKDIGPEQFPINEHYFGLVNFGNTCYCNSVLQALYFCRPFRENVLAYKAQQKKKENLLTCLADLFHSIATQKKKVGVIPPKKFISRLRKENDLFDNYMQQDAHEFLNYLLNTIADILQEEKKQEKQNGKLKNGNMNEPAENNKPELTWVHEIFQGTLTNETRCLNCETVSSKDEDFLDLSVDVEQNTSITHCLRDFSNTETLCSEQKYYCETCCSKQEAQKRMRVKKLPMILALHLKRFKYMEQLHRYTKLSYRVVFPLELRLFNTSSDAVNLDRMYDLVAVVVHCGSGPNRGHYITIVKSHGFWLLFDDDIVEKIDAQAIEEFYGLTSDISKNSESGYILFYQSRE
Method in brief: as §1

USP47 = biological target: T2, USP47 (UniProt Q96K76)
T2 sequence (whole entry): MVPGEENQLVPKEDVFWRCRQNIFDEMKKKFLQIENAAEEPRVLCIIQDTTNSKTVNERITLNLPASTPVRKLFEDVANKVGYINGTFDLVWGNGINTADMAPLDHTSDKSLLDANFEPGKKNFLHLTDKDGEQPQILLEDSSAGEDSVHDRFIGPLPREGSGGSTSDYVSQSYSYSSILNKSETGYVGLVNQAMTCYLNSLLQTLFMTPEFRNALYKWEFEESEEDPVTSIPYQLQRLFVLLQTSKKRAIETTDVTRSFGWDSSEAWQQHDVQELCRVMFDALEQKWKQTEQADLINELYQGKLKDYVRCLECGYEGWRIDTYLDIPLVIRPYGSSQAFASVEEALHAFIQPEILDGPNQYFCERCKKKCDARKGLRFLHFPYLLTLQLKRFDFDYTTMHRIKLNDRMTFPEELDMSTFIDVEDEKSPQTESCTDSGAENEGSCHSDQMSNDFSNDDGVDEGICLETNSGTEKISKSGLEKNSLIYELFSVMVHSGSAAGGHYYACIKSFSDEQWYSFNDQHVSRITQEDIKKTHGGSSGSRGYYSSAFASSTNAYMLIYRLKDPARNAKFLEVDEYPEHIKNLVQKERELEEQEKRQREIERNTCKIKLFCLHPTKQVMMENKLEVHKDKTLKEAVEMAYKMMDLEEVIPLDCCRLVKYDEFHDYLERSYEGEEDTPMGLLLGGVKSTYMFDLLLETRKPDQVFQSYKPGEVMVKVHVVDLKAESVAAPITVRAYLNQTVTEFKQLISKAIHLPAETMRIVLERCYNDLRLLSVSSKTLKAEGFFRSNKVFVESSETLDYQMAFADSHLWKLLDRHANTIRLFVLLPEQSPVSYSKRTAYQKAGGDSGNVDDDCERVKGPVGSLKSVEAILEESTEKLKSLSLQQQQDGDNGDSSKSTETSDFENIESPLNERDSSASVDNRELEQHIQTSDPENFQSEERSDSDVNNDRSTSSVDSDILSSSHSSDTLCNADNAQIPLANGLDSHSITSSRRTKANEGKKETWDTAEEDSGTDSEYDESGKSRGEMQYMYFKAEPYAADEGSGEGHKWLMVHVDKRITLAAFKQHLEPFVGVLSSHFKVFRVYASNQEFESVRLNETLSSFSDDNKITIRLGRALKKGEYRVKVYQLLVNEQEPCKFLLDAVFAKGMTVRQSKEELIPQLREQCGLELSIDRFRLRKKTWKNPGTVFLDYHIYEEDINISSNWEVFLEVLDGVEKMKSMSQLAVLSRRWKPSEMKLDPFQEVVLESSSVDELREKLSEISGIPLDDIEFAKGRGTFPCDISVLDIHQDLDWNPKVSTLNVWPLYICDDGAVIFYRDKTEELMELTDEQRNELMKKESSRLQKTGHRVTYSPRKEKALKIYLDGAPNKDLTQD
Method in brief: as §1

USP48 = biological target: T3, USP48 (UniProt Q86UV5)
T3 sequence (whole entry): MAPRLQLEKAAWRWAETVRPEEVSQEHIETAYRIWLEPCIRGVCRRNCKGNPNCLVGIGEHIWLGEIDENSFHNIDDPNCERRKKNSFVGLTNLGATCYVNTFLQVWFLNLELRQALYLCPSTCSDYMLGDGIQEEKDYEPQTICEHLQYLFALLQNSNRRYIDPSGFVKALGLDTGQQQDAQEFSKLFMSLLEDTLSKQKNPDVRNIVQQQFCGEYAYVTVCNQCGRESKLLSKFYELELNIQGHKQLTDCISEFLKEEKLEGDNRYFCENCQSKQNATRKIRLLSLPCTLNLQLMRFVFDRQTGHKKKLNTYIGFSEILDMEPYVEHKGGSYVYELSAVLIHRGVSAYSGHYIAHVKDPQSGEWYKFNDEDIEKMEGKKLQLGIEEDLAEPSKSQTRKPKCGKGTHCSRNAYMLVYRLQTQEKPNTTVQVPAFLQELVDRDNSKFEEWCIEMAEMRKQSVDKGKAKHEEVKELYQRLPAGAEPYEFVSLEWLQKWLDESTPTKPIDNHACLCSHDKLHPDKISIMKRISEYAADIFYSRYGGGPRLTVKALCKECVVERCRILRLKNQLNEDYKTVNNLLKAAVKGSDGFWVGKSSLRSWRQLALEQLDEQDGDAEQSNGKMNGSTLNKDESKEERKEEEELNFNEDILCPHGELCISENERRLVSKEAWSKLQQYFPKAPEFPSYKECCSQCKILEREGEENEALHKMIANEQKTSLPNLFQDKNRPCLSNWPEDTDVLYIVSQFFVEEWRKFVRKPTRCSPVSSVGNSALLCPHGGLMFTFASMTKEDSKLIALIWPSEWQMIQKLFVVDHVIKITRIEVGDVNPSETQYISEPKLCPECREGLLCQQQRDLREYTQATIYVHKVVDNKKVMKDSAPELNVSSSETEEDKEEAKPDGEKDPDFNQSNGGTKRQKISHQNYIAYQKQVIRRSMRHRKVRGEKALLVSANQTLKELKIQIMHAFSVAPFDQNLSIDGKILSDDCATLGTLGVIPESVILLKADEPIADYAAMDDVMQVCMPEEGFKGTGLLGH
Method in brief: as §1

USP5 = biological target: T4, USP5 (UniProt P45974)
T4 sequence (whole entry): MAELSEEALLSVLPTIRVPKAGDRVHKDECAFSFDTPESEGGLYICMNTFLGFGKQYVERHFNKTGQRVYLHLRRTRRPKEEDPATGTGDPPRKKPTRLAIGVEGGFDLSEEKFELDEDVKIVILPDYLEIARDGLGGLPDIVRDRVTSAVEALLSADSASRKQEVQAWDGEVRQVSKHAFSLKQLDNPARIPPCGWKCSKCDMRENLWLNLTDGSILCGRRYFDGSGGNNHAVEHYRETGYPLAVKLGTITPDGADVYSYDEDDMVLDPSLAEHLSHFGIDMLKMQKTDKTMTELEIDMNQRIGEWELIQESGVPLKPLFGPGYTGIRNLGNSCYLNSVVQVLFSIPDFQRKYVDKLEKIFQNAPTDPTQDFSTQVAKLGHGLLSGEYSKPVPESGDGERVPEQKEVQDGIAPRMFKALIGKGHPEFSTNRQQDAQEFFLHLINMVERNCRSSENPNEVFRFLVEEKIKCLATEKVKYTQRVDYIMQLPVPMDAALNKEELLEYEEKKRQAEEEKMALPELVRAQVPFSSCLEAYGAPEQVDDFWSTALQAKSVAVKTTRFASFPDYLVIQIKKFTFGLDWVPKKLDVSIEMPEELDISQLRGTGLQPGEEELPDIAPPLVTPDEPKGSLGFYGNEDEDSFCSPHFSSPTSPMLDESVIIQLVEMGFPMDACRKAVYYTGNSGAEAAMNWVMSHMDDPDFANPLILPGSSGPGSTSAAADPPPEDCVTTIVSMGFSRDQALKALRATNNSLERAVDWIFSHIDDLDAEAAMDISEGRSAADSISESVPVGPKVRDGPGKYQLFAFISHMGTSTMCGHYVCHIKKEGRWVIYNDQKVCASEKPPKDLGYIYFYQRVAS
Method in brief: as §1

USP54 = USP54 (UniProt Q70EL1)
USP54, sequence (Q70EL1 whole entry): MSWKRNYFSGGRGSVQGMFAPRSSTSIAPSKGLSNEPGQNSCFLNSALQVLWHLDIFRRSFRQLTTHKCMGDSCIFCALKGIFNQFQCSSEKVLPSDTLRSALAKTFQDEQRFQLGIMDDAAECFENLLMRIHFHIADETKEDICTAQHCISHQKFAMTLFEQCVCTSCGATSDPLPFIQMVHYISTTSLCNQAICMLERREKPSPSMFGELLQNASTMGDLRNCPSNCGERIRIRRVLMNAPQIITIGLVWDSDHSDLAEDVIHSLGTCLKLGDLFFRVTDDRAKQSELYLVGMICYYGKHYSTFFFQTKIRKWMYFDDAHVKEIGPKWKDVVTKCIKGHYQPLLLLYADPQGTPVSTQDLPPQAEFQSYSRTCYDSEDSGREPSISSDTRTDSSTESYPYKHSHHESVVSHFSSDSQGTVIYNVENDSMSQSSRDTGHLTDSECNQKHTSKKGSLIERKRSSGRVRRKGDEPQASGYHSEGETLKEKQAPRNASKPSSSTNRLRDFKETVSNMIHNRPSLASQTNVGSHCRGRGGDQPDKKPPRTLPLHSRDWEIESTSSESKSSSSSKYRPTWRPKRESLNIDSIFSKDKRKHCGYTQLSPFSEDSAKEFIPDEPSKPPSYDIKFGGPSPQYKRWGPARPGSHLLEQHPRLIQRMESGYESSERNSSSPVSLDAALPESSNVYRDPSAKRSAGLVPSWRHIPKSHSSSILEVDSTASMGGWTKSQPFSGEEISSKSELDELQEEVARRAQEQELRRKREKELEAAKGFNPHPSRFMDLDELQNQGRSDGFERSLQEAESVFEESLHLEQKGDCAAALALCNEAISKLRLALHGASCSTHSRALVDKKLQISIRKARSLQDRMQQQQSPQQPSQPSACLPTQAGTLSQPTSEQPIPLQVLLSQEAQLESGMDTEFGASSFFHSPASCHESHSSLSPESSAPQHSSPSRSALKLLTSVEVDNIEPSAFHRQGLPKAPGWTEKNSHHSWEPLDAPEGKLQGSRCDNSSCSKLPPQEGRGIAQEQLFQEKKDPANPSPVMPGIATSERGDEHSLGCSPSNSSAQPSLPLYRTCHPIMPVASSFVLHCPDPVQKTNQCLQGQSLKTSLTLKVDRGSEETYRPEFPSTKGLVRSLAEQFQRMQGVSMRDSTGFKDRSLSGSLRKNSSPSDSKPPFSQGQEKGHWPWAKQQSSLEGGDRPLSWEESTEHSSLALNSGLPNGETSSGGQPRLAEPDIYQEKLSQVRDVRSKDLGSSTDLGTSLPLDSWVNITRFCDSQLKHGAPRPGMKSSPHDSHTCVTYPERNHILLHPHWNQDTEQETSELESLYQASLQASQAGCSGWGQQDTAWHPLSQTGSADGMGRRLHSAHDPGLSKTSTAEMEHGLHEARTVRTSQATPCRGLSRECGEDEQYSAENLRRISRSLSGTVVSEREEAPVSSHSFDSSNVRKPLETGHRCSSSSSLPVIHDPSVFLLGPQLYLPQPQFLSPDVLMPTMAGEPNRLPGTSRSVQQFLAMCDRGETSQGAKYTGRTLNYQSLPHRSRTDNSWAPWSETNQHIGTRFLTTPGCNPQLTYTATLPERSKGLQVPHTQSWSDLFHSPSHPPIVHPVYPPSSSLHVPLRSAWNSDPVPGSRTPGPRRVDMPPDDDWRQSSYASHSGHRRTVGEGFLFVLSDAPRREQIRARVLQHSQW
Method in brief: as §1

USP7 = USP7 (UniProt Q93009)
USP7, sequence (Q93009 whole entry, looked up): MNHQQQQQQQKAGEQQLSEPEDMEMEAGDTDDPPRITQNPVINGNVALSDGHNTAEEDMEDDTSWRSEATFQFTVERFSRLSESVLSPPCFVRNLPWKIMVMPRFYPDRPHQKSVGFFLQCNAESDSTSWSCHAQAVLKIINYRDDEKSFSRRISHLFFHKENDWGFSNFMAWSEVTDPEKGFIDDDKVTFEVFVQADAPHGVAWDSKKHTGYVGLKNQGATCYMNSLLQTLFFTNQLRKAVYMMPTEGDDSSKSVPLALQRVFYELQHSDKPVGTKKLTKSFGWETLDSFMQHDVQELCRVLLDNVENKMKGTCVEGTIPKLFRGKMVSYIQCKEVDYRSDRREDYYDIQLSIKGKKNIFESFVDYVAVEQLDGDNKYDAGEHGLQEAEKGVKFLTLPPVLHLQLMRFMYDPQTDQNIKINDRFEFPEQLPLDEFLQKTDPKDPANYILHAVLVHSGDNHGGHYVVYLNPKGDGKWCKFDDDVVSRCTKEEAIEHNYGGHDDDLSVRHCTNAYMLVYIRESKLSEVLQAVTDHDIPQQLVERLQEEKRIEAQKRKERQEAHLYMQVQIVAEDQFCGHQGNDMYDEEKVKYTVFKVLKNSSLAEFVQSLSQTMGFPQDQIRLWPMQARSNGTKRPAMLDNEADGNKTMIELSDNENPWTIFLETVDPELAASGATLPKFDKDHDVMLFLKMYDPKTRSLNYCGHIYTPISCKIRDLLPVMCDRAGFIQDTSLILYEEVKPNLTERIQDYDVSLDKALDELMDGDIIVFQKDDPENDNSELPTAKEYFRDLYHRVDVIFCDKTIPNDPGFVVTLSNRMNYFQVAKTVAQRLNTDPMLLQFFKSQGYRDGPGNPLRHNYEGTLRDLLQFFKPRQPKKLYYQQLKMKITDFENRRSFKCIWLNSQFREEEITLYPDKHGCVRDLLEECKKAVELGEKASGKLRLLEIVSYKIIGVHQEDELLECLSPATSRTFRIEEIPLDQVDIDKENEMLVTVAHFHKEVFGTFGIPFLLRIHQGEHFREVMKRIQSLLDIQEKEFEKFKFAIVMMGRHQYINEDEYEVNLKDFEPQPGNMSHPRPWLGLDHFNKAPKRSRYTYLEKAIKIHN
Method in brief: as §1

USP8 = biological target: T5, USP8 (UniProt P40818)
T5 sequence (whole entry): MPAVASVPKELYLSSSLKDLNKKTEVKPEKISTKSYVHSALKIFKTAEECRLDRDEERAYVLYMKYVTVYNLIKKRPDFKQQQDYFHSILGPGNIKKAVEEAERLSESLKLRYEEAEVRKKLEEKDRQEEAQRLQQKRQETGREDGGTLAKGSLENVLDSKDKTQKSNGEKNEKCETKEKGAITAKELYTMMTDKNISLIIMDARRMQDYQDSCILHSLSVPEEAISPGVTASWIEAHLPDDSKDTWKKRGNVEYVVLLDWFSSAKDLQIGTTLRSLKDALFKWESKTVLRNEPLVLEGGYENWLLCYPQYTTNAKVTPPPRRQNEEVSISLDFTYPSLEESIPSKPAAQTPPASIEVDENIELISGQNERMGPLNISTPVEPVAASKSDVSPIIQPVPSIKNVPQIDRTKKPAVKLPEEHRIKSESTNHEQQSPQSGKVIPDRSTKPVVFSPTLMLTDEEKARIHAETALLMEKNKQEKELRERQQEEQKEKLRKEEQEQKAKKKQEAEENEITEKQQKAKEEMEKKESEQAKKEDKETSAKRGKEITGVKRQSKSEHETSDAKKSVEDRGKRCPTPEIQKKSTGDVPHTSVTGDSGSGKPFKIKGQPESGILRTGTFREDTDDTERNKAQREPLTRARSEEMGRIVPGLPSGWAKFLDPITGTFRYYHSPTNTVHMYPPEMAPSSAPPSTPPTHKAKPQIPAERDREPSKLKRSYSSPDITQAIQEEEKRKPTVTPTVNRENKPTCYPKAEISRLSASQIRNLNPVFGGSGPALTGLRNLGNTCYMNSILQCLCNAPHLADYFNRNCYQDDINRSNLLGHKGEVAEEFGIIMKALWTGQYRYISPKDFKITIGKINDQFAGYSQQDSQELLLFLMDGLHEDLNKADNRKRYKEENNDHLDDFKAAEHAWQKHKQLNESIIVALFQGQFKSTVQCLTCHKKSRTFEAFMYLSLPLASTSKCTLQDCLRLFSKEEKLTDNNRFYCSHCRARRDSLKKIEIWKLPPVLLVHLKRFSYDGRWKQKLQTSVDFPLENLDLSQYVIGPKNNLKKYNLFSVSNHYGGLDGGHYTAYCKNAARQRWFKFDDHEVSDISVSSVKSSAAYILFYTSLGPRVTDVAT
Method in brief: as §1

USP9X = USP9X (UniProt Q93008)
Method in brief: as §1

UniProt O00487 = biological target: UniProt O00487
UniProt O00487, sequence (O00487 whole entry): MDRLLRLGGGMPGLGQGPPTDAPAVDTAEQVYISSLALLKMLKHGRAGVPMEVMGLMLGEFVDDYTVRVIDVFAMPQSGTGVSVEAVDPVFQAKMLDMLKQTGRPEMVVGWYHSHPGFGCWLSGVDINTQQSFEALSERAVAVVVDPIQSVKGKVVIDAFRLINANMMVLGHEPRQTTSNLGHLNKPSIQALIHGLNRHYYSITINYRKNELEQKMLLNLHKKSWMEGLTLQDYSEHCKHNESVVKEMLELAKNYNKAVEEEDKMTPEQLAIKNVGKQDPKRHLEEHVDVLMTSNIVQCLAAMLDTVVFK
Method in brief: as §1

Measured: log2 ratio of Biotin-Ahx-Ub-VS probe labelling

Cc1cccc(N(CCC#N)C(=O)CCl)c1C
inactive: USP42 0.0225 | USP46 0.0197 | USP47 -0.354 | USP48 -0.0383 | USP5 0.289 | USP54 0.431 | USP7 -0.47 | USP8 0.0891 | USP9X 0.0273 | UniProt O00487 0.0621
